# Data reported in the supplement of paper PMC12282887.
# Counter-ions that a name gives are not always drawn. ± gives the standard deviation of the averaged measurements.
# Tests used:
# Assay in all cases: promoter activity interaction Z-score (Lux/OD deviation from empty-vector control); higher = stronger promoter induction by the compound
# [1] = tested on: E. coli BW25113 soxSp lux reporter
# Procedure, shortened: (§1)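 Reporter strains of E. coli BW25113 grew at 37°C in 40 µl LB Lennox in 384-well plates. Readings of OD600 and luminescence were taken every 30 min over 12 h, integrated over 0–8 h (wild type) or 1–9 h (deletion strains), and wells below 10% of the median growth value were excluded. Scores are Z-transformed residuals of growth-normalised luminescence from a fit against a control.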
# [2] = tested on: E. coli BW25113 tolCp lux reporter
# Procedure, shortened: as §1
# [3] = tested on: E. coli BW25113 acrABp lux reporter
# Procedure, shortened: as §1
# [4] = tested on: E. coli BW25113 marRABp lux reporter
# Procedure, shortened: as §1
# [5] = tested on: E. coli BW25113 micFp lux reporter
# Procedure, shortened: as §1
# [6] = tested on: E. coli BW25113 ompFp lux reporter
# Procedure, shortened: as §1
# [7] = tested on: E. coli BW25113 robp lux reporter
# Procedure, shortened: as §1
# [8] = 78.6 µg/ml, genetic background: Δrob
# [9] = 78.6 µg/ml, genetic background: ΔsoxS
# [10] = 157.2 µg/ml, genetic background: wild type
# [11] = 157.2 µg/ml, genetic background: ΔmarA
# [12] = 157.2 µg/ml, genetic background: Δrob
# [13] = 157.2 µg/ml, genetic background: ΔsoxS
# [14] = 28.9 µg/ml, genetic background: wild type
# [15] = 28.9 µg/ml, genetic background: ΔmarA
# [16] = 28.9 µg/ml, genetic background: Δrob
# [17] = 28.9 µg/ml, genetic background: ΔsoxS
# [18] = 57.7 µg/ml, genetic background: wild type
# [19] = 57.7 µg/ml, genetic background: ΔmarA
# [20] = 57.7 µg/ml, genetic background: Δrob
# [21] = 57.7 µg/ml, genetic background: ΔsoxS
# [22] = 115.5 µg/ml, genetic background: wild type
# [23] = 115.5 µg/ml, genetic background: ΔmarA
# [24] = 115.5 µg/ml, genetic background: Δrob
# [25] = 115.5 µg/ml, genetic background: ΔsoxS
# [26] = 230.9 µg/ml, genetic background: wild type
# [27] = 230.9 µg/ml, genetic background: ΔmarA
# [28] = 230.9 µg/ml, genetic background: Δrob
# [29] = 230.9 µg/ml, genetic background: ΔsoxS
structure (smiles),measurement,setting,value
CC(=O)[C@H]1CC[C@H]2[C@@H]3CCC4=CC(=O)CC[C@]4(C)[C@H]3CC[C@]12C [Progesterone],promoter activity interaction Z-score,[1]; [8],-0.0586 ± 0.098
same,promoter activity interaction Z-score,[1]; [9],-0.236 ± 0.25
same,promoter activity interaction Z-score,[1]; [10],-0.226 ± 0.079
same,promoter activity interaction Z-score,[1]; [11],-0.186 ± 0.028
same,promoter activity interaction Z-score,[1]; [12],-0.48 ± 0.037
same,promoter activity interaction Z-score,[1]; [13],-0.776 ± 0.47
same,promoter activity interaction Z-score,"[2]; 19.7 µg/ml, genetic background: wild type",-0.462 ± 1.4
same,promoter activity interaction Z-score,"[2]; 19.7 µg/ml, genetic background: ΔmarA",0.741 ± 0.62
same,promoter activity interaction Z-score,"[2]; 19.7 µg/ml, genetic background: Δrob",-0.127 ± 0.85
same,promoter activity interaction Z-score,"[2]; 19.7 µg/ml, genetic background: ΔsoxS",-0.377 ± 0.42
same,promoter activity interaction Z-score,"[2]; 39.3 µg/ml, genetic background: wild type",0.606 ± 1
same,promoter activity interaction Z-score,"[2]; 39.3 µg/ml, genetic background: ΔmarA",0.0914 ± 0.43
same,promoter activity interaction Z-score,"[2]; 39.3 µg/ml, genetic background: Δrob",0.494 ± 1
same,promoter activity interaction Z-score,"[2]; 39.3 µg/ml, genetic background: ΔsoxS",-1.65 ± 1.1
same,promoter activity interaction Z-score,"[2]; 78.6 µg/ml, genetic background: wild type",-0.308 ± 0.37
same,promoter activity interaction Z-score,"[2]; 78.6 µg/ml, genetic background: ΔmarA",0.451 ± 1.3
same,promoter activity interaction Z-score,[2]; [8],0.161 ± 0.71
same,promoter activity interaction Z-score,[2]; [9],0.0688 ± 1.3
same,promoter activity interaction Z-score,[2]; [10],-0.227 ± 0.23
same,promoter activity interaction Z-score,[2]; [11],0.167 ± 0.12
same,promoter activity interaction Z-score,[2]; [12],-0.116 ± 0.74
same,promoter activity interaction Z-score,[2]; [13],0.764 ± 1
O=C(O)COCCN1CCN(C(c2ccccc2)c2ccc(Cl)cc2)CC1 (centres undefined) [Cetirizine dihydrochloride],promoter activity interaction Z-score,[3]; [14],0.153 ± 0.22
same,promoter activity interaction Z-score,[3]; [15],-0.276 ± 0.91
same,promoter activity interaction Z-score,[3]; [16],0.0774 ± 0.078
same,promoter activity interaction Z-score,[3]; [17],0.344 ± 0.22
same,promoter activity interaction Z-score,[3]; [18],0.202 ± 0.41
same,promoter activity interaction Z-score,[3]; [19],-0.0899 ± 0.93
same,promoter activity interaction Z-score,[3]; [20],-0.297 ± 0.33
same,promoter activity interaction Z-score,[3]; [21],0.424 ± 0.48
same,promoter activity interaction Z-score,[3]; [22],-0.397 ± 0.14
same,promoter activity interaction Z-score,[3]; [23],-0.531 ± 0.29
same,promoter activity interaction Z-score,[3]; [24],-0.491 ± 0.057
same,promoter activity interaction Z-score,[3]; [25],-0.239 ± 0.68
same,promoter activity interaction Z-score,[3]; [26],-0.0515 ± 0.05
same,promoter activity interaction Z-score,[3]; [27],-0.913 ± 0.67
same,promoter activity interaction Z-score,[3]; [28],-0.435 ± 0.21
same,promoter activity interaction Z-score,[3]; [29],-0.388 ± 0.13
same,promoter activity interaction Z-score,[4]; [14],-0.0717 ± 0.029
same,promoter activity interaction Z-score,[4]; [15],0.0437 ± 0.062
same,promoter activity interaction Z-score,[4]; [16],0.000338 ± 0.29
same,promoter activity interaction Z-score,[4]; [17],-0.0906 ± 0.0024
same,promoter activity interaction Z-score,[4]; [18],0.151 ± 0.32
same,promoter activity interaction Z-score,[4]; [19],-0.0182 ± 0.02
same,promoter activity interaction Z-score,[4]; [20],-0.17 ± 0.18
same,promoter activity interaction Z-score,[4]; [21],-0.0648 ± 0.1
same,promoter activity interaction Z-score,[4]; [22],-0.301 ± 0.014
same,promoter activity interaction Z-score,[4]; [23],-0.0679 ± 0.12
same,promoter activity interaction Z-score,[4]; [24],-0.391 ± 0.15
same,promoter activity interaction Z-score,[4]; [25],-0.384 ± 0.18
same,promoter activity interaction Z-score,[4]; [26],-0.385 ± 0.034
same,promoter activity interaction Z-score,[4]; [27],-0.279 ± 0.0034
same,promoter activity interaction Z-score,[4]; [28],-0.565 ± 0.14
same,promoter activity interaction Z-score,[4]; [29],-0.389 ± 0.19
same,promoter activity interaction Z-score,[5]; [14],0.013 ± 0.03
same,promoter activity interaction Z-score,[5]; [15],-0.101 ± 0.1
same,promoter activity interaction Z-score,[5]; [16],0.0307 ± 0.16
same,promoter activity interaction Z-score,[5]; [17],-0.145 ± 0.42
same,promoter activity interaction Z-score,[5]; [18],0.36 ± 0.081
same,promoter activity interaction Z-score,[5]; [19],0.049 ± 0.28
same,promoter activity interaction Z-score,[5]; [20],-0.0293 ± 0.15
same,promoter activity interaction Z-score,[5]; [21],0.0699 ± 0.025
same,promoter activity interaction Z-score,[5]; [22],-0.327 ± 0.23
same,promoter activity interaction Z-score,[5]; [23],0.145 ± 0.13
same,promoter activity interaction Z-score,[5]; [24],0.0776 ± 0.1
same,promoter activity interaction Z-score,[5]; [25],0.0293 ± 0.34
same,promoter activity interaction Z-score,[5]; [26],-0.141 ± 0.27
same,promoter activity interaction Z-score,[5]; [27],-0.0442 ± 0.057
same,promoter activity interaction Z-score,[5]; [28],0.195 ± 0.18
same,promoter activity interaction Z-score,[5]; [29],0.145 ± 0.13
same,promoter activity interaction Z-score,[6]; [14],0.228 ± 0.026
same,promoter activity interaction Z-score,[6]; [15],0.523 ± 0.32
same,promoter activity interaction Z-score,[6]; [16],0.79 ± 0.32
same,promoter activity interaction Z-score,[6]; [17],0.079784 ± 6.4e-05
same,promoter activity interaction Z-score,[6]; [18],0.523 ± 0.44
same,promoter activity interaction Z-score,[6]; [19],0.651 ± 0.083
same,promoter activity interaction Z-score,[6]; [20],0.368 ± 0.14
same,promoter activity interaction Z-score,[6]; [21],-0.205 ± 0.16
same,promoter activity interaction Z-score,[6]; [22],-0.463 ± 0.064
same,promoter activity interaction Z-score,[6]; [23],-0.0368 ± 0.095
same,promoter activity interaction Z-score,[6]; [24],-0.449 ± 0.31
same,promoter activity interaction Z-score,[6]; [25],-0.656 ± 0.25
same,promoter activity interaction Z-score,[6]; [26],0.136 ± 0.46
same,promoter activity interaction Z-score,[6]; [27],0.203 ± 0.1
same,promoter activity interaction Z-score,[6]; [28],-0.688 ± 0.7
same,promoter activity interaction Z-score,[6]; [29],-0.667 ± 0.25
same,promoter activity interaction Z-score,[7]; [14],-0.0279 ± 0.081
same,promoter activity interaction Z-score,[7]; [15],0.621 ± 0.13
same,promoter activity interaction Z-score,[7]; [16],0.0745 ± 0.28
same,promoter activity interaction Z-score,[7]; [17],-0.318 ± 0.5
same,promoter activity interaction Z-score,[7]; [18],0.609 ± 0.057
same,promoter activity interaction Z-score,[7]; [19],0.466 ± 0.37
same,promoter activity interaction Z-score,[7]; [20],-0.327 ± 0.31
same,promoter activity interaction Z-score,[7]; [21],0.0119 ± 0.7
same,promoter activity interaction Z-score,[7]; [22],-0.592 ± 0.34
same,promoter activity interaction Z-score,[7]; [23],0.00802 ± 0.12
same,promoter activity interaction Z-score,[7]; [24],-0.339 ± 0.12
same,promoter activity interaction Z-score,[7]; [25],-0.844 ± 0.1
same,promoter activity interaction Z-score,[7]; [26],-0.359 ± 0.2
same,promoter activity interaction Z-score,[7]; [27],-0.425 ± 0.43
same,promoter activity interaction Z-score,[7]; [28],-1.18 ± 0.85
same,promoter activity interaction Z-score,[7]; [29],-0.876 ± 0.55
same,promoter activity interaction Z-score,[1]; [14],0.227 ± 0.035
same,promoter activity interaction Z-score,[1]; [15],0.219 ± 0.05
same,promoter activity interaction Z-score,[1]; [16],0.143 ± 0.03
same,promoter activity interaction Z-score,[1]; [17],0.36 ± 0.29
same,promoter activity interaction Z-score,[1]; [18],0.625 ± 0.26
same,promoter activity interaction Z-score,[1]; [19],0.233 ± 0.067
same,promoter activity interaction Z-score,[1]; [20],0.113 ± 0.061
same,promoter activity interaction Z-score,[1]; [21],0.411 ± 0.45
same,promoter activity interaction Z-score,[1]; [22],0.0448 ± 0.13
same,promoter activity interaction Z-score,[1]; [23],0.311 ± 0.1
same,promoter activity interaction Z-score,[1]; [24],0.108 ± 0.041
same,promoter activity interaction Z-score,[1]; [25],0.145 ± 0.43
same,promoter activity interaction Z-score,[1]; [26],0.0238 ± 0.4
same,promoter activity interaction Z-score,[1]; [27],0.289 ± 0.11
same,promoter activity interaction Z-score,[1]; [28],0.127 ± 0.06
same,promoter activity interaction Z-score,[1]; [29],-0.0281 ± 0.68
same,promoter activity interaction Z-score,[2]; [14],-0.028 ± 0.45
same,promoter activity interaction Z-score,[2]; [15],0.994 ± 0.066
same,promoter activity interaction Z-score,[2]; [16],0.083 ± 0.48
same,promoter activity interaction Z-score,[2]; [17],0.251 ± 1.2
same,promoter activity interaction Z-score,[2]; [18],1.49 ± 0.11
same,promoter activity interaction Z-score,[2]; [19],0.225 ± 0.61
same,promoter activity interaction Z-score,[2]; [20],0.369 ± 1.3
same,promoter activity interaction Z-score,[2]; [21],-0.607 ± 0.17
same,promoter activity interaction Z-score,[2]; [22],0.247 ± 0.057
same,promoter activity interaction Z-score,[2]; [23],-0.0757 ± 0.41
same,promoter activity interaction Z-score,[2]; [24],0.295 ± 0.29
same,promoter activity interaction Z-score,[2]; [25],-0.698 ± 0.023
same,promoter activity interaction Z-score,[2]; [26],0.059 ± 0.6
same,promoter activity interaction Z-score,[2]; [27],-0.764 ± 0.4
same,promoter activity interaction Z-score,[2]; [28],-0.176 ± 0.18
same,promoter activity interaction Z-score,[2]; [29],0.432 ± 0.65
